Laboratory results reported in PubChem BioAssay (NCATS).
Records with an inconclusive call do not appear. Active and inactive are the calls of the source. Calls come from the whole dose curve; as a rule, active = well fitted cell-killing curve with a large enough effect; inconclusive = small, poorly fitted or top-dose-only effect, or effect the other way; inactive = flat fitted curve, though single readings scatter.

How the values were obtained:
Experiment in all cases: Primary qHTS to identify gynecologic anti-cancer compounds using libraries of approved drugs and bioactive compounds (AID 1345084); note: nearly all actives have a fitted effect of over 55% in size
C33A = conditions: Gynecologic cancer cell panel viability, ATPlite luminescence, 48 h; series mostly up to 57.5 µM
In short: (§1)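 48 h compound exposure at 37 C, 5% CO2; five-point qHTS. ATPlite luminescence readout of cell ATP.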

CAOV3 = conditions: Gynecologic cancer cell panel viability, ATPlite luminescence, 48 h; series mostly up to 57.5 µM
In short: as §1

CASKI = conditions: Gynecologic cancer cell panel viability, ATPlite luminescence, 48 h; series mostly up to 57.5 µM
In short: as §1

Es-2 = conditions: Gynecologic cancer cell panel viability, ATPlite luminescence, 48 h; series mostly up to 57.5 µM
In short: as §1

HeLa = conditions: Gynecologic cancer cell panel viability, ATPlite luminescence, 48 h; series mostly up to 57.5 µM
In short: as §1

Hek293T = conditions: Gynecologic cancer cell panel viability, ATPlite luminescence, 48 h, control line for the selectivity index; series mostly up to 57.5 µM
In short: as §1

JEG-3 = conditions: Gynecologic cancer cell panel viability, ATPlite luminescence, 48 h; series mostly up to 57.5 µM
In short: as §1

OV90 = conditions: Gynecologic cancer cell panel viability, ATPlite luminescence, 48 h; series mostly up to 57.5 µM
In short: as §1

PA-1 = conditions: Gynecologic cancer cell panel viability, ATPlite luminescence, 48 h; series mostly up to 57.5 µM
In short: as §1

SKOV3 = conditions: Gynecologic cancer cell panel viability, ATPlite luminescence, 48 h; series mostly up to 57.5 µM
In short: as §1

Tov-21-G = conditions: Gynecologic cancer cell panel viability, ATPlite luminescence, 48 h; series mostly up to 57.5 µM
In short: as §1

Tov112D = conditions: Gynecologic cancer cell panel viability, ATPlite luminescence, 48 h; series mostly up to 57.5 µM
In short: as §1

Measured: Potency

C[C@@H]1O[C@@H](OC[C@H]2O[C@@H](OCc3ccccc3)[C@H](O)[C@@H](O)[C@@H]2O)[C@H](O)[C@H](O)[C@H]1O
inactive: C33A | CAOV3 | CASKI | Es-2 | HeLa | Hek293T | JEG-3 | OV90 | PA-1 | SKOV3 | Tov-21-G | Tov112D

COC(=O)[C@H](Cc1cccc(C(=N)N)c1)[C@@H](C)NC(=O)c1ccc(-c2cc[n+]([O-])cc2)cc1
inactive: C33A | CAOV3 | CASKI | Es-2 | HeLa | Hek293T | JEG-3 | OV90 | PA-1 | SKOV3 | Tov-21-G | Tov112D

CC(C)[C@@](O)(c1ccc2cc(OC(F)F)c(OC(F)F)cc2c1)c1cn[nH]n1
inactive: C33A | CAOV3 | CASKI | Es-2 | HeLa | Hek293T | JEG-3 | OV90 | PA-1 | SKOV3 | Tov-21-G | Tov112D

CC1=CCC[C@@H]2[C@@](C)(CCc3ccoc3)[C@H](C(=O)O)CC[C@@]12C
inactive: C33A | CAOV3 | CASKI | Es-2 | HeLa | Hek293T | JEG-3 | OV90 | PA-1 | SKOV3 | Tov-21-G | Tov112D

COC(=O)C1=COC(OC2OC(CO)C(O)C(O)C2O)C2C(COC(=O)/C=C/c3ccc(O)c(O)c3)C(O)C(O)C12 (stereo unspecified)
inactive: C33A | CAOV3 | CASKI | Es-2 | HeLa | Hek293T | JEG-3 | OV90 | PA-1 | SKOV3 | Tov-21-G | Tov112D

COc1cc(O)cc(O[C@@H]2O[C@H](CO)[C@@H](O[C@@H]3OC[C@](O)(CO)[C@H]3O)[C@H](O)[C@H]2O)c1OC
inactive: C33A | CAOV3 | CASKI | Es-2 | HeLa | Hek293T | JEG-3 | OV90 | PA-1 | SKOV3 | Tov-21-G | Tov112D

OCC1=C[C@@H](O)[C@@H]2C=CO[C@@H](O[C@@H]3O[C@H](CO)[C@@H](O)[C@H](O)[C@H]3O)[C@H]12
inactive: C33A | CAOV3 | CASKI | Es-2 | HeLa | Hek293T | JEG-3 | OV90 | PA-1 | SKOV3 | Tov-21-G | Tov112D

COc1cc2c(cc1O)C(c1ccc(O)cc1)C(C)C(C)C2 (stereo unspecified)
inactive: C33A | CAOV3 | CASKI | Es-2 | HeLa | Hek293T | JEG-3 | OV90 | PA-1 | SKOV3 | Tov-21-G | Tov112D

COc1ccc(-n2[nH]c3c(cnc4ccccc43)c2=O)cc1
inactive: C33A | CAOV3 | CASKI | Es-2 | HeLa | Hek293T | JEG-3 | OV90 | PA-1 | SKOV3 | Tov-21-G | Tov112D

CC(C)(O)C(O)C(=O)OCc1ccc(O[C@@H]2O[C@H](CO)[C@@H](O)[C@H](O)[C@H]2O)cc1 (stereo partly specified)
inactive: C33A | CAOV3 | CASKI | Es-2 | HeLa | Hek293T | JEG-3 | OV90 | PA-1 | SKOV3 | Tov-21-G | Tov112D

CC(=O)O[C@H]1C[C@@H](O)C(C)(C)C2C[C@@H](OC(C)=O)[C@]3(C)C(CC[C@@]4(C)[C@H](c5ccoc5)OC(=O)[C@H]5O[C@]543)[C@]21C (stereo partly specified)
inactive: C33A | CAOV3 | CASKI | Es-2 | HeLa | Hek293T | JEG-3 | OV90 | PA-1 | SKOV3 | Tov-21-G | Tov112D

COc1c(C)c(OCC=C(C)C)cc2c1COC2=O
inactive: C33A | CAOV3 | CASKI | Es-2 | HeLa | Hek293T | JEG-3 | OV90 | PA-1 | SKOV3 | Tov-21-G | Tov112D

C=C(C)[C@@H]1CC[C@]2(C(=O)O)CC[C@]3(C)[C@H](CCC4[C@@]5(C)CCC(=O)C(C)(C)C5C(O)C[C@]43C)C12 (stereo partly specified)
inactive: C33A | CAOV3 | CASKI | Es-2 | HeLa | Hek293T | JEG-3 | OV90 | PA-1 | SKOV3 | Tov-21-G | Tov112D
